This is a sample that favours compounds with a hit; in the whole collection about 3.5% have one here.
GPR151 ag = activates the human receptor GPR151; activation, % at 11.2 µM; 650,000 compounds, 1% hits; AID 1508602; Q8TDV0; PathHunter beta-arrestin GPR151 cells, luminescence; in the data active = activation above about 4.9%;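 note: 0% = median of compound wells and 100% = cells with positive control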
Target sequence (Q8TDV0 whole entry, looked up): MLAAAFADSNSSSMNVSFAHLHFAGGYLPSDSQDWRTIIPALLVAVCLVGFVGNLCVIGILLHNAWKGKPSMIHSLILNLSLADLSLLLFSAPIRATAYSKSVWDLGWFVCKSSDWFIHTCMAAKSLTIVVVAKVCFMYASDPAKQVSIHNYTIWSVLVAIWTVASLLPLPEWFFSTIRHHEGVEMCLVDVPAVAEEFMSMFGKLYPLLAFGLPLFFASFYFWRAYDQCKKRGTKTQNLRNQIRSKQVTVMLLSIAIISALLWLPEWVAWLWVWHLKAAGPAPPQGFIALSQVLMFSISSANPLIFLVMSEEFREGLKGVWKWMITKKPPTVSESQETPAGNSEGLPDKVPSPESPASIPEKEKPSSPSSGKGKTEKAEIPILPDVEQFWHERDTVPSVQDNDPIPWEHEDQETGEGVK
FBW7 act = human FBW7 E3 ligase activation, primary screen; Q969H0; AlphaScreen FBW7–phospho-cyclin E peptide binding, activator screen; normalized activity (activation), % at 26.1 µM; 650,000 compounds, 0.13% hits; AID 1259310; in the data active = normalized activity above about 1.9%;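 note: purified mutant Fbw7 with reduced substrate affinity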
TEAD-YAP inh = TEAD-YAP interaction inhibition. inhibition, % at 9.12 µM. 640,000 compounds, 1.4% hits. HEK-TIYL cells, TEAD-Gal4/YAP UAS-luciferase luminescence; in the data active = inhibition above about 32%;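 note: 0% = median of test compound wells and 100% = reference inhibitor wells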
MITF primary = human MITF inhibition, primary screen | inhibition, % at 2.6 µM | 650,000 compounds, 0.91% hits | AlphaScreen MITF homodimerization, bead proximity signal; in the data active = inhibition above about 50%;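 note: 0% = vehicle wells with protein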
MITF confirm = human MITF inhibition, confirmation; shares compounds with MITF primary; AlphaScreen MITF homodimerization, biotin/His-MITF beads; inhibition, % at 2.6 µM; 4,700 compounds, 16% hits; AID 1259372;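 active = inhibition above a cutoff derived from the DMSO control wells, cut at about 28% in these data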;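 note: 0% = MITF dimer wells with DMSO only; inhibitors lower the bead chemiluminescence by keeping MITF from dimerizing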
AlphaScreen DR = counter-screen: compounds optically interfering with AlphaScreen. shares compounds with MITF primary. AlphaScreen optical interference counterscreen, cell-free. IC50, µM. 480 compounds, 6% hits. AID 1259373; call rule not given here
AlphaScreen intf2 = AlphaScreen optical interference, counter-screen. shares compounds with MITF primary. 4,700 compounds, 7.6% hits. LysRS AlphaScreen counterscreen, signal interference, triplicate. inhibition, % at 2.6 µM. AID 1259376;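 active = inhibition above a cutoff derived from the DMSO control wells, cut at about 30% in these data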
* = called active by the depositor; · = no result given.

SMILES	GPR151 ag	FBW7 act	TEAD-YAP inh	MITF primary	MITF confirm	AlphaScreen intf2	others
Cc1cc(OCCCN2CCN(C)CC2)cc(C(C)C)c1	0	0	-1	70*	11	23
COCc1nc2ccccc2n1CCc1noc(-c2ccccc2OC)n1	-1	0	2	95*	4	-7
COc1ccc(N2C(=O)CC(Sc3ccccc3C(=O)O)C2=O)cc1 (centres undefined)	1	0	12	6	·	·
C=CCn1c(SCC(=O)NC2CCCCC2C)nnc1-c1ccncc1 (centres undefined)	-1	0	9	15	·	·
O=C(NCCc1ccc(Cl)cc1)c1ccccc1Cl	1	0	-25	-4	·	·
CC(C)(C)NCC(=O)Nc1c2c(nc3c1CCC3)CCCC2	0	0	5	75*	3	-3
Fc1ccc(-c2cc(NCCCn3ccnc3)nc(-c3cccnc3)n2)cc1	0	-1	9	54*	31*	39*
CCc1nc(SCC(=O)c2ccc(OC)cc2)n[nH]1	0	0	-8	51*	8	13
O=[N+]([O-])c1cccc(CN2CCN(C3CCN(Cc4ccccc4)CC3)CC2)c1	1	0	4	46	·	·
OCCNc1nc(-c2ccccc2)c(-c2ccccc2)s1	1	0	-8	8	·	·
COc1cccc(CN2CCN(Cc3ccco3)CC2)c1	-1	0	-9	76*	14	20
Cc1ccc(CN2CCN(C3CCCCC3)CC2)cc1	-1	0	-12	65*	3	18
CCOc1ccc(CN2CCC(N3CCCC(C)C3)CC2)cc1 (centres undefined)	0	0	-3	53*	1	0
CCOC(=O)c1c(-c2ccc(C)c(C)c2)csc1NC(=O)CN1CCN(C)CC1	0	0	9	90*	-3	5
C=CCc1ccccc1OCCOCCN1CCN(C)CC1	0	0	0	60*	-1	13
OCCOCCN1CCN(Cc2ccc(F)c(Br)c2)CC1	1	0	4	81*	-12	0
NS(=O)(=O)c1ccc(N=Cc2ccc(OC(=O)c3ccccn3)cc2)cc1	-2	0	-10	55*	17	45*
CCCN(CCO)Cc1c(F)cccc1Cl	1	0	-2	56*	-7	-9
O=c1c(O)c(-c2ccccc2)oc2cc(O)cc(O)c12	-1	0	-21	-19	·	·
Cc1ccccc1/C=N/NC(=O)c1ccccc1C	3	0	-43	2	·	·
c1ccc(CN2CCC(=NNc3nc4ccccc4[nH]3)CC2)cc1	-1	0	-11	43	·	·
CCCCNCCOc1ccccc1OCC	3	0	6	61*	33*	6	AlphaScreen DR=>6.5
Fc1ccc(C2CCN(Cc3cccnc3)CC2)cc1	0	0	-2	53*	4	9
COc1ccc(NC(=O)Nc2nnc(SCc3ccc(F)cc3)s2)cc1	1	0	-9	4	·	·
NC(=O)COC(=O)c1cc(Cl)cc(Cl)c1N	-1	0	0	-1	·	·
SMILES	GPR151 ag	FBW7 act	TEAD-YAP inh	MITF primary	MITF confirm	AlphaScreen intf2	others
CC1CCN(Cc2csc(N)n2)CC1	4	0	5	53*	16	13
Cc1nn2c(NCC3CCCO3)cc(C(C)C)nc2c1-c1ccccc1 (centres undefined)	-1	1	5	13	·	·
Cc1ccccc1CN1CCN(C2C3CC4CC(C3)CC2C4)CC1 (centres undefined)	5	0	-1	74*	-1	-2
COc1cc(Nc2cccc(C(=O)NCCN(C(C)C)C(C)C)n2)cc(OC)c1OC	1	0	-1	14	·	·
CCOC(=O)c1cccc(NC(=O)c2ccccc2[N+](=O)[O-])c1	0	0	3	3	·	·
CC(=C/C(=O)O)/C=C/c1ccco1	1	0	-2	68*	-25	-26
O=C(CNCCc1ccc(Cl)cc1)NCc1ccc2c(c1)OCO2	-1	1	11	60*	6	21
CC(C)NS(=O)(=O)c1ccccc1C(=O)O	-2	0	-4	-1	·	·
CC(C)OC1(C(F)(F)F)NC(=O)N(c2cccc(C(F)(F)F)c2)C1=O (centres undefined)	2	0	3	13	·	·
O=C(NC(=S)NC(=O)c1ccccc1F)c1ccccc1F	2	0	10	8	·	·
CCNC(=O)N1CCC(c2nc(-c3ccc4c(c3)OCO4)c3ccccn23)CC1	1	-2	1	6	·	·
CCCc1nc2ccccc2c(NC(=O)CN(C)CCc2ccc(OC)c(OC)c2)c1CC	3	0	7	70*	7	-1
COCCCN1C(=O)/C(=C\c2cc(Br)ccc2OC)C(C(=O)OC)=C1C	-2	0	-1	-3	·	·
Cc1cccc(NC(=O)CSc2ncc(-c3ccccc3)[nH]2)c1	2	0	-2	81*	-7	-1
Cc1[nH]c2ccccc2c1SCCNC(=O)c1ccncc1	0	0	-2	62*	4	-7
Cc1ccc(-c2noc(C3CCN(S(=O)(=O)c4ccc5c(c4)OCCO5)CC3)n2)o1	0	0	6	63*	8	17
Cc1ccc(NC(=O)C2(N(C)C(=O)Cc3nc(N)n[nH]3)CCCCC2)cc1	-2	0	6	47	·	·
O=C(c1cccnc1)N1CCN(Cc2ccccc2[N+](=O)[O-])CC1	-1	0	5	82*	-2	-3
CCN(CC)CCCOc1c(OC)cccc1OC	1	0	9	75*	14	-12
CCOC(=O)CC(NS(=O)(=O)c1cc(OC)ccc1OC)c1cccs1 (centres undefined)	1	0	1	9	·	·
Fc1ccc(CN2CCN(C3CCC(c4ccccc4)CC3)CC2)cc1 (centres undefined)	1	0	-1	66*	1	9
O=C(O)CCN1C(=O)/C(=C\c2ccccn2)SC1=S	1	0	26	8	·	·
O=C(CN1CCC(Cn2cnc3ccccc32)CC1)N1CCC(Cc2ccccc2)CC1	-1	0	61*	74*	8	10
CC1=NN(c2ccc(C)cc2)C(=O)C1	-1	-1	3	13	·	·

Screening data deposited in PubChem BioAssay by The Scripps Research Institute Molecular Screening Center.
